The full data set covers some 7,900 targets. This sample favours those with a hit. About 0.6% of all pairs of compound and target were hits. A number with no mark means an inactive call.

Chain of UniProt Q6EEV4 (Q6EEV4 whole entry, looked up): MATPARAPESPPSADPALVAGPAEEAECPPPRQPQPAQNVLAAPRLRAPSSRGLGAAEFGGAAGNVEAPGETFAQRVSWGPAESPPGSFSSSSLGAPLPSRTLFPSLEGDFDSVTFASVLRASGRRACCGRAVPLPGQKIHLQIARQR
Chain of UniProt Q9H5K3 (Q9H5K3 whole entry, looked up): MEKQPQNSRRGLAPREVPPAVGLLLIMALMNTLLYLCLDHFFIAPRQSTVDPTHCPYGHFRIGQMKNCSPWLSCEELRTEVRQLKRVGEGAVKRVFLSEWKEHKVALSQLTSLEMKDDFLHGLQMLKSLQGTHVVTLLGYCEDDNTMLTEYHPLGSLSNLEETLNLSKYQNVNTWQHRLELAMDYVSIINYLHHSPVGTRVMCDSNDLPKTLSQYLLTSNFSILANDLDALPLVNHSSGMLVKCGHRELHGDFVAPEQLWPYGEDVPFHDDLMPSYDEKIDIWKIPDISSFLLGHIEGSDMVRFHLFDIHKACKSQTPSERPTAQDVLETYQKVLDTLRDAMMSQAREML
Chain of UniProt P41247 (P41247 whole entry, looked up): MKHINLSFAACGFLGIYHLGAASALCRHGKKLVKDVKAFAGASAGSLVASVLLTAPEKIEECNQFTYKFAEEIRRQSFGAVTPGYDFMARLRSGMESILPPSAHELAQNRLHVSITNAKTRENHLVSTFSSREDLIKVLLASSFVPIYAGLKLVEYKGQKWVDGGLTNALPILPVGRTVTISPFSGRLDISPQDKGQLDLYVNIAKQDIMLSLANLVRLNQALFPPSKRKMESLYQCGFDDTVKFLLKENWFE
Chain of UniProt Q9H307 (Q9H307 whole entry, looked up): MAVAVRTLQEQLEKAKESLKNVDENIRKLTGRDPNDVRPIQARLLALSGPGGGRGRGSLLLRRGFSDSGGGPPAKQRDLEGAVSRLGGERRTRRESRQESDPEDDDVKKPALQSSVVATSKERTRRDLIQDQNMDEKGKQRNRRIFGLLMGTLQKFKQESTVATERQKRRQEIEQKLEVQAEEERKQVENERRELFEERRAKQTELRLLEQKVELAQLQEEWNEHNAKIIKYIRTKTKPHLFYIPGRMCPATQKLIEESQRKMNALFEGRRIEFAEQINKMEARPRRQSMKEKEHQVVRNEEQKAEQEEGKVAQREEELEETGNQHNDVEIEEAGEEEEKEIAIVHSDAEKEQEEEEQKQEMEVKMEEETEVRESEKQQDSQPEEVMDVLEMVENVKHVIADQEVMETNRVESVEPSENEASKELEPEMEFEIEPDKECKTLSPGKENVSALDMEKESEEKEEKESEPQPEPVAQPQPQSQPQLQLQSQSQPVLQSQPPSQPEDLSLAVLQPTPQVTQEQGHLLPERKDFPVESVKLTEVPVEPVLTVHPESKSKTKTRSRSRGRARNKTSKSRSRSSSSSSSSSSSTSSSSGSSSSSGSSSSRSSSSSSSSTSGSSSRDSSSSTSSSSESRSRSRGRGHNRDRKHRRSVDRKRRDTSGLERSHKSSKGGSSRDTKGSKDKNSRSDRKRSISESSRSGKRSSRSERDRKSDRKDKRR
Chain of UniProt O60678 (O60678 whole entry, looked up): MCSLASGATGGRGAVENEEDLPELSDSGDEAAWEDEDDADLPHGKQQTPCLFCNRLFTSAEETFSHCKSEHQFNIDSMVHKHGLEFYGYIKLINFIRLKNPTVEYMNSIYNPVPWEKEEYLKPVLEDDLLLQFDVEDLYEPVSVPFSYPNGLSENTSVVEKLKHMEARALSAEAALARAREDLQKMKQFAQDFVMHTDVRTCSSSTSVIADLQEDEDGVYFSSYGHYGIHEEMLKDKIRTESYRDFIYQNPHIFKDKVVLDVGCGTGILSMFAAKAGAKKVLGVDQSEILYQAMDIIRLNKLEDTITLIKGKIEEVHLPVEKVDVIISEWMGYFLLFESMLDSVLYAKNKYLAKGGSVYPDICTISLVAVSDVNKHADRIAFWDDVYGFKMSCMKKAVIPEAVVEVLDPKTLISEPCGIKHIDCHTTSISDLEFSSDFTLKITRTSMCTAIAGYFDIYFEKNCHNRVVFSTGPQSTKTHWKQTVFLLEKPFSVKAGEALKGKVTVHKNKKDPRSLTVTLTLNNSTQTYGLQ
Chain of UniProt P28070 (P28070 whole entry, looked up): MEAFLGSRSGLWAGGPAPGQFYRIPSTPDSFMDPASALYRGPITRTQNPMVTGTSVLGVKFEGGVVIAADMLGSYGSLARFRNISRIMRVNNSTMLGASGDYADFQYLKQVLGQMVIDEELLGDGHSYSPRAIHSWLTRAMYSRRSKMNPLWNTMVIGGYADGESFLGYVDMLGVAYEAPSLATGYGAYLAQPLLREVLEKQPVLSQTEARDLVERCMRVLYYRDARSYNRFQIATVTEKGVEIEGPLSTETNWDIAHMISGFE
Chain of UniProt Q9P2B2 (Q9P2B2 whole entry, looked up): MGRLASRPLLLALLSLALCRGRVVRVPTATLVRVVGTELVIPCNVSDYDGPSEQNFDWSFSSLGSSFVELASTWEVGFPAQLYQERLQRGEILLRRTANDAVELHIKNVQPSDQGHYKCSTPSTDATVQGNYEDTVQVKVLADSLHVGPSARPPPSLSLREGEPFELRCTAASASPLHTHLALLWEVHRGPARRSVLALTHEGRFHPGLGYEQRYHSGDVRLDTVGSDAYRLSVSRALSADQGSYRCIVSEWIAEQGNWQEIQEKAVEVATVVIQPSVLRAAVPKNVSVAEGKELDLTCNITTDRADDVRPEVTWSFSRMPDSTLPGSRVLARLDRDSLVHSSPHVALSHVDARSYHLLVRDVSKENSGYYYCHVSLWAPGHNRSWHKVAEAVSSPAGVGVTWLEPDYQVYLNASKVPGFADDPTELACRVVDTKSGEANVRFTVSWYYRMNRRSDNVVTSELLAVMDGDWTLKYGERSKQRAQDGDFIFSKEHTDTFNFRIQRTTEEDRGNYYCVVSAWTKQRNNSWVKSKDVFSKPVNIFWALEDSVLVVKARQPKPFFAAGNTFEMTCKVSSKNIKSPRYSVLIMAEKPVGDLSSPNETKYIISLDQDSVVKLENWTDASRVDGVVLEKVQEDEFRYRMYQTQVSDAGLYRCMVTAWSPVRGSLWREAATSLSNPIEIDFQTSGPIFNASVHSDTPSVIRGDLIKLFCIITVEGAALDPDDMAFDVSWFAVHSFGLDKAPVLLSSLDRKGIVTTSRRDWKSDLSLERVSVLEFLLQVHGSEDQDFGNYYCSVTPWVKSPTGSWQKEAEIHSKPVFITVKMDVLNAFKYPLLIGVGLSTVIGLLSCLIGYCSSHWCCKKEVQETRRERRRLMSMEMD
Chain of UniProt Q2TAL8 (Q2TAL8 whole entry, looked up): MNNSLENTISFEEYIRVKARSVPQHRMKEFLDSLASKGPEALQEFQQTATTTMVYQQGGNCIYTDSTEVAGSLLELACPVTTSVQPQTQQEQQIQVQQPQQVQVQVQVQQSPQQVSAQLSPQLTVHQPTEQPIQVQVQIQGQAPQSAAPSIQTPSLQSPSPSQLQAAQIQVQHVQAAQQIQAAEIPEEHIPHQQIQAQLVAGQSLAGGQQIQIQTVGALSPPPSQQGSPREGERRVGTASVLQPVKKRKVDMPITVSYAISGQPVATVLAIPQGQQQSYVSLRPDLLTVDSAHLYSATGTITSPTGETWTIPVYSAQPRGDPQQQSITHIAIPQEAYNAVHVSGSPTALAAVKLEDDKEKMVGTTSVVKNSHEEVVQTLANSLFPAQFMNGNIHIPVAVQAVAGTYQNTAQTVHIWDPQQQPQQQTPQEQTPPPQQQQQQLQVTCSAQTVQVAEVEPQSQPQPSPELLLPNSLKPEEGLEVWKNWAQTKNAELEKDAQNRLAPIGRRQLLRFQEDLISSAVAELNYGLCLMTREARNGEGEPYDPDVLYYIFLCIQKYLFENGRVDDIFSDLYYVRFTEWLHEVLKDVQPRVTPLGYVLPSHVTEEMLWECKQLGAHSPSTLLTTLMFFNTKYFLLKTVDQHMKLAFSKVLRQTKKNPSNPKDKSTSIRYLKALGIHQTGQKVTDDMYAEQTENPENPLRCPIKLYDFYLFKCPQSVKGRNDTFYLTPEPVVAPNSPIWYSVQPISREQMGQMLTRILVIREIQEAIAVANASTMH
Chain of UniProt P54619 (P54619 whole entry, looked up): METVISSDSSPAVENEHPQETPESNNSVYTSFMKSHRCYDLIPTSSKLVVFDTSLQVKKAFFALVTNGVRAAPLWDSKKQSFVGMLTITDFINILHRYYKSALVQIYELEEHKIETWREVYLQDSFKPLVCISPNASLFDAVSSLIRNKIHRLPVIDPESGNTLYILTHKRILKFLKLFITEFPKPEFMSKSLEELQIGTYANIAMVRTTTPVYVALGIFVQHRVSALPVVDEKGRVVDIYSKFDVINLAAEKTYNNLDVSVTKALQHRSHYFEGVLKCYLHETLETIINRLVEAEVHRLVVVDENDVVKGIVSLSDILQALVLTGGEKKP
Chain of UniProt Q15121 (Q15121 whole entry, looked up): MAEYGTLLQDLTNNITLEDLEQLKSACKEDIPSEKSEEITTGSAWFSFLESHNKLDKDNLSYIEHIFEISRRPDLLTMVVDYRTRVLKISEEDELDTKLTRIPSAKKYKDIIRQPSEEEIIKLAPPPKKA
Chain of UniProt P07205 (P07205 whole entry, looked up): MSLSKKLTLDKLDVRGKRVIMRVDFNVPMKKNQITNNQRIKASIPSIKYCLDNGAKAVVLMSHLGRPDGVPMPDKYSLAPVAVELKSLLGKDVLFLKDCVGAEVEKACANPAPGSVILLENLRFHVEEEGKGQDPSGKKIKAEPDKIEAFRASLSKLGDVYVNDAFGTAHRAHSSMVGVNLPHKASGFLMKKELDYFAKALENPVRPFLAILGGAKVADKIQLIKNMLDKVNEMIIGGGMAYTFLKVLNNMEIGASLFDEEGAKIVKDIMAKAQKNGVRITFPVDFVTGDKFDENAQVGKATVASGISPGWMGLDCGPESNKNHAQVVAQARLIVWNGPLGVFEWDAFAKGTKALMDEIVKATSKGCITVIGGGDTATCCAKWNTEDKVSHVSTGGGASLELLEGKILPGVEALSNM

Compound in this assay: CNc1nc(-c2ccc3c(N)n[nH]c3c2)cc(N2C[C@@H](C(=O)NC3CCCCC3)CC[C@H]2C)n1
Briefly: log2 fold change, soluble protein after heating vs DMSO (PISA); higher = thermal stabilisation; K562 cells, 10 uM, 30 min; active = over 0.2 and 3.5 SD of the protein, either way, in both replicates (recomputed). In outline:
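Aliquots of K562 cells (2×10^6 cells/mL) treated with 10 μM compound for 30 min were heated for 3 min over 48°C-58°C. After pooling and extraction in PBS with 0.5% NP-40 at 4°C, soluble protein from a 21,000xg, 90 min spin was quantified by TMTpro 16plex LC-MS/MS with channel sums equalised. Thermal stability is expressed against control samples, from duplicates, as a log2 fold change.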
PKM isoform 2 (UniProt P14618): the log2 fold change is -0.063. For the target PDIK1L (UniProt Q8N165), the log2 fold change is -0.064.

Consider POLR2C (UniProt P19387), for which the log2 fold change is 0.03.

Regarding POLB (UniProt P06746), the log2 fold change was 0.05. Turning to PPP2R5A (UniProt Q15172), the log2 fold change was 0.032. The value for POMK (UniProt Q9H5K3) was -0.052.

Consider PRKAG1 isoform 3 (UniProt P54619), for which the log2 fold change is -0.026. The value for PTGFRN (UniProt Q9P2B2) was 0.056.

For PGK2 (UniProt P07205), the log2 fold change was -0.131.

Take PIGH (UniProt Q14442): the log2 fold change is 0.025. The value for PTP4A2 (UniProt Q12974) was -0.066; that for PNN (UniProt Q9H307) was -0.071.

Consider PPP2R5B (UniProt Q15173), for which the log2 fold change was -0.043. The value for PLIN2 (UniProt Q99541) was -0.001. The value for PNPLA4 (UniProt P41247) was 0.17.

For the target POGZ (UniProt Q7Z3K3), the log2 fold change is 0.136. Turning to PRMT3 (UniProt O60678), the log2 fold change was 0.011. The value for PEX16 isoform 2 (UniProt Q9Y5Y5) was -0.04; that for PIK3CD (UniProt O00329) was 0.089.

As to PPP1R12C (UniProt Q9BZL4), the log2 fold change is -0.164. For POLR2M (UniProt Q6EEV4), the log2 fold change is -0.084. The value for PSMB4 (UniProt P28070) was -0.032; that for PDPK1 (UniProt O15530) was 0.385 (active).

Turning to PHKA1 (UniProt P46020), the log2 fold change was 0.027. The value for POLR2E (UniProt P19388) was 0.104. The value for PRMT8 (UniProt Q9NR22) was 0.052; that for PRKAR2A (UniProt P13861) was -0.04.

Regarding PATL1 (UniProt Q86TB9), the log2 fold change is 0.025. The value for PARP1 (UniProt P09874) was 0.038.

Regarding PHLDB1 isoform 2 (UniProt Q86UU1), the log2 fold change was 0.066. The value for QRICH1 (UniProt Q2TAL8) was -0.004; that for PEA15 isoform 2 (UniProt Q15121) was 0.009.

(Values after the supplement of paper PMC10849652.)
